Anthrax LF prot: inhibitors of Bacillus anthracis lethal factor protease | P15917 | hit rate 0.12% among 360,000 | multiplex microsphere protease cleavage assay, LF | inhibition, % at 10 µM | AID 588501; note: plate controls were buffer without enzyme for full effect and enzyme alone for no effect
Target sequence (P15917 whole entry, looked up): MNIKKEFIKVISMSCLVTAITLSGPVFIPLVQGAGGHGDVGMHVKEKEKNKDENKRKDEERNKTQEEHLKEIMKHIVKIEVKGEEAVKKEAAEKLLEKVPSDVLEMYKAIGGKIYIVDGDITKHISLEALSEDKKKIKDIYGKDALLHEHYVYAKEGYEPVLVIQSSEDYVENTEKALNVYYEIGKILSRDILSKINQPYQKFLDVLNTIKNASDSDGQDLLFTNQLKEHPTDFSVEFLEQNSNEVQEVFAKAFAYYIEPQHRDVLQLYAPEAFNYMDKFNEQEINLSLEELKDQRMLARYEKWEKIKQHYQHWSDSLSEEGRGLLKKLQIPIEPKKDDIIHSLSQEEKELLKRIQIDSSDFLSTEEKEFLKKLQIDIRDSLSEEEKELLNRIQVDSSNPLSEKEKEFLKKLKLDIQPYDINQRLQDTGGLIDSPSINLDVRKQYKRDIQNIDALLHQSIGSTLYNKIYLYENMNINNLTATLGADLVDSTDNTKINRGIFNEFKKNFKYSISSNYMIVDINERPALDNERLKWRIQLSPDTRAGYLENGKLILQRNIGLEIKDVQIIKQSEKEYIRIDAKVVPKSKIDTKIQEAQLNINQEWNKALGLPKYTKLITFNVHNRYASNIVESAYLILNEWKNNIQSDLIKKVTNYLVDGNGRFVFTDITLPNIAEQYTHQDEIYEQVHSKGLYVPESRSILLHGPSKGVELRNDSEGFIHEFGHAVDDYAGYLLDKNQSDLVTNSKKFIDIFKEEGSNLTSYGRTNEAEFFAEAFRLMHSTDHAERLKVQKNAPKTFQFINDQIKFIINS
BoNT F protease: blocks Botulinum neurotoxin F light chain protease; Multiplex microsphere protease cleavage assay, flow cytometry; inhibition, % at 10 µM; hit rate 0.22% among 360,000; AID 588497; in the data active = inhibition above about 35%, passing the limit was not always enough; inconclusive = no clear call, values can overlap the other calls; note: plate controls were buffer without enzyme for full effect and enzyme alone for no effect
CCHFV vOTU inh: blocks the CCHF virus ovarian tumor domain protease. CCHFV vOTU protease, Pep-AMC fluorescence. inhibition, % at 11.5 µM. hit rate 0.55% among 370,000. AID 651958; in the data active = inhibition above about 30%; note: 0% = vehicle wells with enzyme and 100% = no enzyme wells
3CLpro inhibitor: SARS-CoV 3CLpro protease inhibition; hit rate 0.14% among 290,000; AID 1706; recombinant SARS-CoV 3CLpro, quenched FRET peptide cleavage; inhibition, % at 6 µM; in the data active = inhibition above about 12%
BoNT-A LC inh2: blocks Botulinum neurotoxin A light chain protease; multiplex microsphere protease substrate cleavage, flow cytometry; hit rate 0.17% among 360,000; inhibition, % at 10 µM; note: plate controls were buffer without enzyme for full effect and enzyme alone for no effect
Bead autofluor: counter-screen for toxin protease inhibitors: compound fluorescence | compound autofluorescence counterscreen, microsphere flow cytometry; active compounds read high | fluorescence intensity (no concentration beside the values) | hit rate 3.1% among 360,000; in the data active = fluorescence intensity above about 16000; inconclusive = no clear call, values can overlap the other calls
Starred values were filed as active, the others as inactive; ? = inconclusive; / = no result given. In the library only some 3.9% were active in any assay of this set; here they are far more common. Cut-off read from the data, not from the text of the source, unless noted: active = inhibition above about 30%; inconclusive = no clear call, values can overlap the other calls; inactive = below that.

SMILES | Anthrax LF prot | BoNT F protease | CCHFV vOTU inh | 3CLpro inhibitor | BoNT-A LC inh2 | Bead autofluor
CN(C)c1ccc(C2N(C(=O)N3CCOCC3)CCN2S(=O)(=O)c2ccccc2)cc1 (centres undefined) | -2 | 6 | 6 | -1 | 0 | 5241
O=C(c1cccn2c(=O)c3ccccc3nc12)N1CCC2(CC1)OCCO2 | -1 | -1 | -49 | 1 | -1 | 22328*
COc1cccc(N2CCN(CC(=O)N(C)Cc3ccccc3Cl)CC2)c1 | / | / | -4 | / | / | /
Cc1ccccc1-c1noc(C2CCCCC2)n1 | -2 | -4 | -10 | -3 | ? | 22659*
CCOC(=O)c1nnc(-c2ccccc2)nc1NCc1ccccc1 | 0 | 0 | 10 | 0 | -1 | 24408*
Cc1ccc(-n2nnnc2SCC(=O)NCCC2=CCCCC2)c(C)c1 | 0 | 0 | 14 | -1 | 0 | 20542*
Cc1ccc(C)n1-c1ccc(-c2nnco2)cc1 | -1 | -64 | / | -2 | 0 | 5004
COc1ccc(S[C@]2(C(=O)N(C)C)CC(=O)N(c3ccccc3)[C@@H]2c2ccc(OC)cc2)cc1 | / | / | -5 | / | / | /
CCOc1cc(NC(=O)CC(C)C)c(OCC)cc1NC(=O)CCn1nnc2ccccc21 | -2 | -5 | -3 | -1 | -2 | 21013*
COC(=O)c1sc(NC(=O)c2cc(-c3ccccc3)nc3ccccc23)c(C#N)c1C | 0 | 0 | 3 | -3 | 0 | 2786
O=C(Nc1ccc(OC(F)(F)F)cc1)Nc1c(-c2ccc(F)cc2)nc2ncccn12 | / | / | -1 | / | / | /
COc1ccc(CCn2c(O)c(C=NCCN3CCCCC3)c(=O)[nH]c2=O)cc1OC | 2 | 6 | -3 | -5 | 4 | 20570*
COc1nn(C(C)C(=O)N2N=C(C(F)F)CC2(O)C(F)F)cc1[N+](=O)[O-] (centres undefined) | 3 | -1 | 1 | 1 | -1 | 20181*
OCCN(Cc1ccccc1)Cc1ccccc1O | -4 | -1 | -9 | 0 | 1 | 3502
CC1(C)CC(N2CCCCC2)=CC(=[N+]2CCCCC2)C1 | 6 | 0 | 29 | 4 | -2 | 27656*
COCCCNC(=O)C[C@H]1C[C@@]2(C(=O)OC)C(=C[C@H](C(C)C)O[C@@H]2C2CC2)N(Cc2ccc(Cl)cc2Cl)C1=O | / | / | 22 | / | / | /
COc1ccc(CCn2c(SCC(=O)Nc3cc(C)on3)nc3ccsc3c2=O)cc1OC | -11 | 5 | 5 | -1 | 3 | 19488*
Cc1ccc(NC(=O)CSc2nnc(-c3ccc(S(=O)(=O)N4CCOCC4)cc3)n2C)cc1 | -5 | 2 | -4 | -9 | ? | 19086*
Cc1ccc(CNC(=O)C2CCCC2)cc1 | -3 | 6 | 8 | / | 1 | 4137
O=C(NCCc1ccccc1)c1ccc(-n2cnnn2)cc1 | -2 | -5 | 4 | 1 | ? | 16633*
Cc1ccc(NC(=O)CSc2nnc(-c3cccnc3)n2Cc2ccco2)cc1C | / | / | -4 | / | / | /
COC(=O)[C@H](C(C)C)N(CCc1cn(CC2CCCCC2)nn1)S(=O)(=O)c1ccc(F)cc1Br | / | / | 13 | / | / | /
O=C(C(=O)N1CCC(CNS(=O)(=O)c2ccc(OC(F)(F)F)cc2)CC1)c1cc2ccccc2o1 | / | / | 14 | / | / | /
CN1C(=O)C(O)(CC(=O)c2cccnc2)c2ccccc21 (centres undefined) | -3 | -5 | -1 | 6 | -3 | 23918*
O=C(c1ccco1)N1CCN(C(=O)C2CCN(S(=O)(=O)c3cccs3)CC2)CC1 | 5 | 6 | -3 | 0 | 4 | 18565*
SMILES | Anthrax LF prot | BoNT F protease | CCHFV vOTU inh | 3CLpro inhibitor | BoNT-A LC inh2 | Bead autofluor
CC(=O)Nc1ccc(S(=O)(=O)Oc2ccc(N3C(=O)C4CCCCC4C3=O)cc2)cc1 (centres undefined) | -6 | -1 | 0 | -3 | ? | 19304*
CCOC(=O)c1ccc(NC(=O)CN2C(=O)CSCC2=O)cc1 | 2 | -5 | 7 | 11 | 0 | 2437
FC(F)(F)c1cc(Oc2ccc(Cl)cc2)nc(-c2ccccn2)n1 | -2 | -8 | -3 | 5 | -3 | 23289*
Nc1cccc2nsnc12 | -2 | ? | 24 | -7 | 3 | 4306
C=C(C)CSc1nnc(-c2cc(OC)c(OC)c(OC)c2)n1N | 1 | -6 | -3 | 3 | -5 | 21195*
Cc1ccc(C(c2nnnn2CS(=O)(=O)c2ccc(C)cc2)N2CCN(c3ncccn3)CC2)cc1 (centres undefined) | 3 | 8 | 4 | 2 | -1 | 3912
O=C(CSc1nc2ccccc2c(=O)n1Cc1ccccc1)NCc1ccco1 | -2 | -2 | -6 | -3 | 0 | 10801
CCOC(=O)C1=C(C)OC(N)=C(C#N)C1c1ccc(OC)c(C)c1OC (centres undefined) | 1 | -2 | 1 | -6 | ? | 20362*
Cn1ncc2cc(NC(=S)NC(=O)c3ccccc3)ccc21 | -2 | -7 | 5 | 2 | -2 | 17054*
Cc1cccc(Cn2cc(COC(=O)N3CCCC3)nn2)c1 | / | / | -5 | / | / | /
Oc1ccc(C(=S)N2CCCCC2)cc1Cl | -2 | -6 | 4 | 2 | -2 | 24104*
COc1ccccc1-c1cc(-c2cc(Cl)ccc2O)n[nH]1 | 2 | 1 | 8 | 1 | 1 | 22763*
Cc1ccc(Cc2cnc(NC(=O)c3cccs3)s2)cc1 | -8 | ? | 15 | 6 | -1 | 4040
O=C(Nc1cccc(F)c1)c1ccc(Br)o1 | -8 | -14 | 8 | 6 | 0 | 3936
COc1ccc(CN2C(=O)CCCC2(C)c2nnnn2-c2c(C)cccc2C)cc1OC (centres undefined) | / | / | -4 | / | / | /
COc1cc(-n2c(C)nc3cc(C(=O)N4CCCC4)ccc32)cc(OC)c1OC | / | / | -1 | / | / | /
c1ccc(COc2cccc(CNCc3cccnc3)c2)cc1 | 4 | -14 | -12 | 1 | 0 | 4931
COc1cccc(-c2nc(CS(=O)CC(=O)N3CCC4(CC3)OCCO4)c(C)o2)c1 (centres undefined) | 1 | -4 | -9 | 0 | ? | 21075*
CCn1c(=O)cc(SCC(=O)NCc2ccc(C)cc2)c2ccccc21 | -4 | -11 | 16 | 5 | 1 | 8443
O=C1N(Cc2ccccc2F)c2ccccc2C12OCCCO2 | -1 | -3 | -8 | 2 | 0 | 20831*
CC(C(=O)c1ccc(Br)cc1)[n+]1cccc2ccccc21 (centres undefined) | -8 | ? | -14 | -5 | -4 | 16961*
Cc1ccccc1C(=O)N(C)[C@H]1C[C@H]2c3[nH]c4c(-c5ccc6c(c5)OCO6)cccc4c3CCN2C(=O)[C@H]1[C@H](C)O | / | / | -20 | / | / | /
Cc1nc2ncnn2c(N2CCN(c3cccc(C(F)(F)F)c3)CC2)c1C | 1 | 1 | 13 | -2 | 1 | 22031*
COC(=O)[C@]12C[C@H](CC(=O)NCc3cccc(C(F)(F)F)c3)C(=O)N(Cc3ccccc3)C1=C[C@H](C(C)(C)C)O[C@@H]2C | / | / | 29 | / | / | /
CCOC(=O)C1(C)C=C(Nc2ccc(OC)cc2)C(=O)N1c1ccc(OC)cc1 (centres undefined) | 1 | -5 | 0 | 4 | -1 | 2921
c1ccc(-c2nn3c(Cn4nnc5ccccc54)nnc3s2)nc1 | -6 | -5 | 3 | -6 | 0 | 5692
COc1cc2nc(SCc3ccc(Cl)cc3Cl)n(Cc3cccs3)c(=N)c2cc1OC | -4 | -1 | -2 | 4 | 0 | 20638*

High-throughput results from PubChem.
